PubChem BioAssay (NCI)
The panel holds about 79,000 compounds, 15% with a hit somewhere; the sample as a whole holds those more often. Activity calls are given as the source filed them. No stated cut-off is given here; in the data, active means growth inhibition above about 70%; inactive means the rest.

Assays:
[1] = NCI Yeast Anticancer Drug Screen. Data for the rad50 strain (AID 155);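 further: 0% = growth of vehicle-only cultures of the same strain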; details: S. cerevisiae rad50 strain growth inhibition, hits give high values
Procedure, shortened: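 Growth of the mutant yeast was measured after compound exposure and referenced to vehicle-treated cultures.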

[2] = NCI Yeast Anticancer Drug Screen. Data for the mec2-1 strain (AID 157); details: S. cerevisiae mec2-1 strain, hits give high values
Procedure, shortened: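 Compounds were applied to mec2-1 yeast cells. Their growth was then compared with that of vehicle-treated cultures to give growth inhibition.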

[3] = NCI Yeast Anticancer Drug Screen. Data for the sgs1 mgt1 strain (AID 161);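 further: 0% = growth of cultures given vehicle only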; details: S. cerevisiae sgs1 mgt1 strain, hits give high values
Procedure, shortened: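 Percent growth inhibition was derived by comparing compound-exposed mutant yeast with vehicle-exposed cultures. The strain carries alterations in DNA damage repair.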

[4] = NCI Yeast Anticancer Drug Screen. Data for the cln2 rad14 strain (AID 165);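 further: 0% = growth equal to vehicle treated cultures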; details: S. cerevisiae cln2 rad14 strain, hits give high values
Procedure, shortened: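 Strain: cln2 rad14 yeast, altered in cell cycle control and DNA damage repair. Read-out: growth inhibition vs vehicle.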

[5] = NCI Yeast Anticancer Drug Screen. Data for the bub3 strain (AID 167); details: S. cerevisiae bub3 mutant strain, hits give high values
Procedure, shortened: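 Whole-cell yeast assay. The mutant strain was incubated with compounds, and growth inhibition was determined by comparison with vehicle-treated cells.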

[6] = NCI Yeast Anticancer Drug Screen. Data for the mlh1 rad18 strain (AID 175); details: S. cerevisiae mlh1 rad18 strain growth inhibition, hits give high values
Procedure, shortened: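 A repair-deficient yeast strain is exposed to test compound, and growth is scored relative to vehicle-treated controls.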

[7] = at 5.0 µM (retest, dose inferred, filed as 0.5)
[8] = at 50.0 µM (retest, dose inferred, filed as 5.0)

Measured: growth inhibition

COc1ccc(-c2c(COC(C)=O)c(COC(C)=O)c3n2CCC3)cc1
inactive: [1]; [7] -4% | [1]; [8] 34% | [2]; [7] -4% | [2]; [8] 19% | [3]; [7] -6% | [3]; [8] 23% | [4]; [7] -3% | [4]; [8] -4% | [5]; [7] -6% | [5]; [8] -3% | [6]; [7] -6% | [6]; [8] 40%
active: [1]; at 50.0 µM 98.5% | [2]; at 50.0 µM 99.1% | [3]; at 50.0 µM 98.9% | [4]; at 50.0 µM 97.8% | [5]; at 50.0 µM 98.8% | [6]; at 50.0 µM 98.8%

COc1ccc(/C(=C/CN2CCC3CCC(C3)C2)c2ccccc2)cc1 (stereo unspecified)
inactive: [1]; [7] -3% | [1]; [8] -17% | [1]; at 50.0 µM 40.9% | [2]; [7] 5% | [2]; [8] -11% | [2]; at 50.0 µM 14.6% | [3]; [7] -31% | [3]; [8] -27% | [3]; at 50.0 µM 50.8% | [4]; [7] -6% | [4]; [8] -19% | [4]; at 50.0 µM 12.9% | [5]; [7] -3% | [5]; [8] 11% | [5]; at 50.0 µM 17.6% | [6]; [7] -13% | [6]; [8] -34% | [6]; at 50.0 µM 12.7%

CN(C)CCCN1c2cc(Cl)ccc2Sc2ccc3ccccc3c21
active: [1]; [8] 98% | [1]; at 50.0 µM 99.3% | [2]; [8] 99% | [2]; at 50.0 µM 99.3% | [3]; [8] 99% | [3]; at 50.0 µM 99.2% | [4]; [8] 96% | [4]; at 50.0 µM 98.6% | [5]; [8] 96% | [5]; at 50.0 µM 99.5% | [6]; [8] 98% | [6]; at 50.0 µM 99.3%
inactive: [1]; [7] 3% | [2]; [7] 3% | [3]; [7] 3% | [4]; [7] 2% | [5]; [7] 5% | [6]; [7] 28%

O=c1oc2ccccc2c(O)c1/C=N\c1nc(-c2ccccc2)cs1
active: [1]; [8] 99% | [2]; [8] 99% | [3]; [8] 100% | [4]; [8] 97% | [5]; [7] 81% | [5]; [8] 100% | [6]; [8] 99% | [6]; at 50.0 µM 91.8%
inactive: [1]; [7] 41% | [1]; at 50.0 µM 8.95% | [2]; [7] 42% | [2]; at 50.0 µM 16.4% | [3]; [7] 53% | [3]; at 50.0 µM 31.9% | [4]; [7] 36% | [4]; at 50.0 µM 36.6% | [5]; at 50.0 µM 17.1% | [6]; [7] 34%

O=C1c2ccc(O)c(O)c2C(=O)c2c(O)ccc(O)c21
active: [1]; [7] 84% | [1]; [8] 95% | [1]; at 50.0 µM 73.2% | [2]; [7] 74% | [2]; [8] 95% | [3]; [7] 92% | [3]; [8] 95% | [4]; [8] 93% | [5]; [7] 85% | [5]; [8] 93% | [5]; at 50.0 µM 72% | [6]; [7] 91% | [6]; [8] 95% | [6]; at 50.0 µM 77.8%
inactive: [2]; at 50.0 µM 55.5% | [3]; at 50.0 µM 67.6% | [4]; [7] 34% | [4]; at 50.0 µM 56%

COc1ccc(C(=O)Cn2c(C(C)=O)nc3ccccc32)cc1
inactive: [1]; [7] 26% | [1]; [8] 66% | [1]; at 50.0 µM -23.6% | [2]; [7] 18% | [2]; [8] 36% | [2]; at 50.0 µM -21.1% | [3]; [7] 36% | [3]; at 50.0 µM -14.5% | [4]; [7] 6% | [4]; [8] 32% | [4]; at 50.0 µM 4% | [5]; [7] 31% | [5]; [8] 36% | [5]; at 50.0 µM -32.6% | [6]; [7] 28% | [6]; [8] 52% | [6]; at 50.0 µM -43.2%
active: [3]; [8] 73%

CCCN(CCC)c1ccc(/C=C/c2ccnc3ccccc23)cc1
active: [1]; [8] 74% | [1]; at 50.0 µM 91.2% | [2]; [8] 88% | [2]; at 50.0 µM 92% | [3]; [8] 82% | [3]; at 50.0 µM 92.7% | [5]; [8] 88% | [5]; at 50.0 µM 92% | [6]; [8] 86% | [6]; at 50.0 µM 89.7%
inactive: [1]; [7] 9% | [2]; [7] -10% | [3]; [7] -4% | [4]; [7] -18% | [4]; [8] 60% | [4]; at 50.0 µM 58% | [5]; [7] -12% | [6]; [7] -7%
